# Target: USP9X (UniProt Q93008)
# Test: log2 ratio of Biotin-Ahx-Ub-VS probe labelling (fragment/DMSO); higher = less target engagement (more negative = stronger competition), active = hit call of the paper (q ≤ 0.05, log2 ratio ≤ -1)
# Conditions: compound concentration: 200 uM; treatment time: 3 h
# Outline: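 HEK293T lysate (495 µg per sample, in Tris/CHAPS/IGEPAL buffer with protease inhibitors) was treated in triplicate with fragment at 200 µM or with DMSO for 3 h. It was then treated with Biotin-Ahx-Ub-VS (0.5 µM final) for 1 h. Labelled DUBs were NeutrAvidin-enriched, digested with LysC and trypsin, and run by diaPASEF LC-MS/MS. Spectronaut label-free quantities were global-median-normalised. Values are average log2 ratios fragment/DMSO by unpaired t-test, using proteins with ≥2 unique peptides.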
# Sequence of USP9X (Q93008 whole entry, the tested form may be a part): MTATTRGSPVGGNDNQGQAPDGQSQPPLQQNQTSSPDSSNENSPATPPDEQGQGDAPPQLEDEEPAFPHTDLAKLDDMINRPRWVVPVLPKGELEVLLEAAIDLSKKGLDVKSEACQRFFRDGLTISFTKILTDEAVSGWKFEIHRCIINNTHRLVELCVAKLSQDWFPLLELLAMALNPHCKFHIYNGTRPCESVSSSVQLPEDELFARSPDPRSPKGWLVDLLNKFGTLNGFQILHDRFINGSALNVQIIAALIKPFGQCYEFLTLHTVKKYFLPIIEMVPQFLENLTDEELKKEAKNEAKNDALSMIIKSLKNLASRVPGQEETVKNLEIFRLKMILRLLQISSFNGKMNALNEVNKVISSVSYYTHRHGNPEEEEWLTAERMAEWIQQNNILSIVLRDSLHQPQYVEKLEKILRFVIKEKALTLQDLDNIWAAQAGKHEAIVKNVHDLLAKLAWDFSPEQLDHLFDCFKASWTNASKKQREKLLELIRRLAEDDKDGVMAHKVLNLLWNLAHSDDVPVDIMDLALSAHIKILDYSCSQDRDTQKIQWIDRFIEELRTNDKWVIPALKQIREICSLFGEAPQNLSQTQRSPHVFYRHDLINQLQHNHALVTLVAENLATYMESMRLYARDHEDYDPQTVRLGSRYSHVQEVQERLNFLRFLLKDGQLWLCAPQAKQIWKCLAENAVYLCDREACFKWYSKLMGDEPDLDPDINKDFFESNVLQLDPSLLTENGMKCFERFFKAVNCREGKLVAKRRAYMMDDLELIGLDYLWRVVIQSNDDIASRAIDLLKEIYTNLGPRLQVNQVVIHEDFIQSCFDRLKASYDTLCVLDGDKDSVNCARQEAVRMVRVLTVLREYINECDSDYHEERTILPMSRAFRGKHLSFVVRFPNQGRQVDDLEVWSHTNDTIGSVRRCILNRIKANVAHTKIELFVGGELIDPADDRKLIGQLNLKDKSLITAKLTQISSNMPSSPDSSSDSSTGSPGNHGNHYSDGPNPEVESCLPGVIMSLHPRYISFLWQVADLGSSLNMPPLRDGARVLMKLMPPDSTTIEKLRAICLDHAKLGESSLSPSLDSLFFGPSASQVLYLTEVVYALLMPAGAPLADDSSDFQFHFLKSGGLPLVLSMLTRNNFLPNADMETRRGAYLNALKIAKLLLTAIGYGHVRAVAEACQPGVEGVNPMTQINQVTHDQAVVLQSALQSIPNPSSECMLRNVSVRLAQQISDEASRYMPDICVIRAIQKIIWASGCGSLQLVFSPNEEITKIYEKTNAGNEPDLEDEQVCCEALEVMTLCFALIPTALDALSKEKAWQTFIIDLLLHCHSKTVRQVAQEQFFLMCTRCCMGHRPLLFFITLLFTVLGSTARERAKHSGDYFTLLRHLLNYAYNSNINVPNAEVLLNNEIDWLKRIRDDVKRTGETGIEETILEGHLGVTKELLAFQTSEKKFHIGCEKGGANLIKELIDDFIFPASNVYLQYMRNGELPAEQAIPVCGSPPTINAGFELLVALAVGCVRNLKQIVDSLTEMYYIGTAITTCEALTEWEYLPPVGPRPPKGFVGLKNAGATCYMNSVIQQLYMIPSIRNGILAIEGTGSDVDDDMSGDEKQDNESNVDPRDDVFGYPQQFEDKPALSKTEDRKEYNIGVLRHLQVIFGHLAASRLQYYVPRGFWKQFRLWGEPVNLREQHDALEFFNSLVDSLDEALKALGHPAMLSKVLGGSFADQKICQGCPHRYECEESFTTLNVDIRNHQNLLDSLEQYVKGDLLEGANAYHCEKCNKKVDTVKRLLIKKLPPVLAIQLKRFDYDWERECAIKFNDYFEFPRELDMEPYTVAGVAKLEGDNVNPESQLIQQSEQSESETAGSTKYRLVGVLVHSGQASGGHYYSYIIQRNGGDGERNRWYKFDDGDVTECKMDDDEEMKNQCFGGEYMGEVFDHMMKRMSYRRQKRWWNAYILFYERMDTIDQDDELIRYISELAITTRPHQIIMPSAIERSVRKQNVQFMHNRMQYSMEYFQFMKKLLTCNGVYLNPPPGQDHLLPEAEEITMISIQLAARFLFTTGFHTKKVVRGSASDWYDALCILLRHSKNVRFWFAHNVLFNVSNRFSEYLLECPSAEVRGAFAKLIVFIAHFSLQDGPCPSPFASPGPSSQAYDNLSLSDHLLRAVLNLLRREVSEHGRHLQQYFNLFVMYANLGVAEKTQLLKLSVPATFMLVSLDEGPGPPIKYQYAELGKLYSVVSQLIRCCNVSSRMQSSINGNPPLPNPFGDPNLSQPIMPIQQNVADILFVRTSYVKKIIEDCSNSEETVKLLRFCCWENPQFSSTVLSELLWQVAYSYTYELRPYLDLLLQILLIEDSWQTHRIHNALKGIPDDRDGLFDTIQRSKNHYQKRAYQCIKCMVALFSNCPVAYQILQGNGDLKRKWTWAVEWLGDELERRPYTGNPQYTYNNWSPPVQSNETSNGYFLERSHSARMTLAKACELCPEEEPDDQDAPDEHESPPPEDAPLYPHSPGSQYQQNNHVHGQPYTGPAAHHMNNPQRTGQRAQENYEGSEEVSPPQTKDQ
row,SMILES,log2 ratio of Biotin-Ahx-Ub-VS probe labelling
1,O=C(CCl)Nc1ccc(F)cc1Cl,-0.538 (inactive)
2,O=C(CCl)Nc1cccc2ncccc12,-0.112 (inactive)
3,O=C(CCl)NC(Cn1ccccc1=O)c1ccccc1 (centres undefined),-0.00544 (inactive)
4,Cc1n[nH]c(=O)c2c(NC(=O)CCl)oc(C)c12,-0.056 (inactive)
5,Cc1ccc(-c2nnc(C)[nH]2)c(NC(=O)CCl)c1,-0.0335 (inactive)
6,Cc1ccc(C)c(Oc2ccc(CNC(=O)CCl)cn2)c1.Cl,-0.677 (inactive)
7,Cc1nc(CN2CCCN(C(=O)CCl)CC2)no1.Cl,0.101 (inactive)
8,N#Cc1ccc(CNC(=O)CCl)cc1,-0.0142 (inactive)
9,CC(C)n1nccc1NC(=O)CCl,-0.225 (inactive)
10,CC(NC(=O)CCl)c1ccc2[nH]ncc2c1 (centres undefined),-0.429 (inactive)
11,Cl.O=C(CN1CCN(C(=O)CCl)CC1)Nc1ccc(F)cc1,0.0748 (inactive)
12,CC(NC(=O)CCl)c1cnn(C2CC2)c1 (centres undefined),-0.227 (inactive)
13,NC(=O)C(Cc1ccccc1)NC(=O)CCl (centres undefined),-0.099 (inactive)
14,O=C(CCl)NC1CCN(C(=O)C2CCCCC2)CC1,0.243 (inactive)
15,Cc1cc(Cl)ccc1NC(=O)CCl,-0.0827 (inactive)
16,COc1ccc(Cl)cc1NC(=O)CCl,-0.48 (inactive)
17,O=C(CCl)Nc1nnc(CC(F)(F)F)o1,-0.134 (inactive)

row,SMILES,log2 ratio of Biotin-Ahx-Ub-VS probe labelling
1,O=C(CCl)N(C1=CCCCC1)C1CC1,-0.0905 (inactive)
2,Cc1ccc(CN(CCO)C(=O)CCl)cc1,-0.526 (inactive)
3,CC(NC(=O)CCl)c1cccc2ccccc12 (centres undefined),-0.285 (inactive)
4,O=C(CCl)N1CCCCC12CCOCC2,-0.584 (inactive)
5,Cl.Cn1ncc2c1CCCC2NC(=O)CCl (centres undefined),-0.000676 (inactive)
6,COCC[C@@H](NC(=O)CCl)c1ccccc1,-0.0244 (inactive)
7,CN(C(=O)CCl)c1nc2ccccc2s1,-0.325 (inactive)
8,O=C(CCl)N1CCC(C(=O)N2CCCCCC2)CC1,-0.297 (inactive)
9,O=C(CCl)N1CCOC2(CCC2)CC1,-0.0935 (inactive)
10,O=C(CCl)NCCC1=CCCCC1,-0.0639 (inactive)
11,O=C(CCl)N(C1CCCC1)C1CCS(=O)(=O)C1 (centres undefined),-0.0338 (inactive)
12,Cc1noc(N2CCN(C(=O)CCl)CC2)n1.Cl,-0.318 (inactive)
13,COc1ccccc1C(C)NC(=O)CCl (centres undefined),-0.174 (inactive)
14,O=C(CCl)N(Cc1ccsc1)C1CC1,-0.139 (inactive)
15,O=C(CCl)N1CCC(S(=O)(=O)c2ccc(F)cc2)CC1,-0.118 (inactive)
16,Cc1nc(CN2CCN(C(=O)CCl)CC2)cs1,-0.168 (inactive)
17,O=C(CCl)N1CC2(CCOCC2)C1,-0.238 (inactive)
